Measurements: PubChem BioAssay (NCI)
About 79,000 compounds went through this panel and 15% of them were active in at least one assay; those are over-represented in the sample as a whole. Calls of active or inactive are those of the source. No stated cut-off is given here; in the data, active means growth inhibition above about 70%; inactive means the rest.

How the values were obtained:
[1] = NCI Yeast Anticancer Drug Screen. Data for the rad50 strain (AID 155);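 further: 0% = growth of vehicle-only cultures of the same strain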; conditions: S. cerevisiae rad50 strain growth inhibition, stronger effect = higher value
Outline: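 Relative growth inhibition (compound vs vehicle) was measured in yeast with a defined repair-gene alteration.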

[2] = NCI Yeast Anticancer Drug Screen. Data for the mec2-1 strain (AID 157); conditions: S. cerevisiae mec2-1 strain, stronger effect = higher value
Outline: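 Compounds were applied to mec2-1 yeast cells. Their growth was then compared with that of vehicle-treated cultures to give growth inhibition.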

[3] = NCI Yeast Anticancer Drug Screen. Data for the sgs1 mgt1 strain (AID 161);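 further: 0% = growth of cultures given vehicle only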; conditions: S. cerevisiae sgs1 mgt1 strain, stronger effect = higher value
Outline: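 Compounds are added to genetically altered yeast, and growth is compared with cultures given vehicle alone to give percent inhibition.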

[4] = NCI Yeast Anticancer Drug Screen. Data for the cln2 rad14 strain (AID 165);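 further: 0% = growth equal to vehicle treated cultures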; conditions: S. cerevisiae cln2 rad14 strain, stronger effect = higher value
Outline: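 Strain: cln2 rad14 yeast, altered in cell cycle control and DNA damage repair. Read-out: growth inhibition vs vehicle.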

[5] = NCI Yeast Anticancer Drug Screen. Data for the mlh1 rad18 strain (AID 175); conditions: S. cerevisiae mlh1 rad18 strain growth inhibition, stronger effect = higher value
Outline: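 A repair-deficient yeast strain is exposed to test compound, and growth is scored relative to vehicle-treated controls.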

[6] = NCI Yeast Anticancer Drug Screen. Data for the bub3 strain (AID 167); conditions: S. cerevisiae bub3 mutant strain, stronger effect = higher value
Outline: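 Screening used yeast with an engineered genetic alteration affecting cell cycle control. Compound-exposed cultures were compared with vehicle cultures, and reduced growth was taken as inhibition.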

[7] = at 5.0 µM (retest, dose inferred, filed as 0.5)
[8] = at 50.0 µM (retest, dose inferred, filed as 5.0)

Measured: growth inhibition

CCCCCOC(=S)SSSC(=S)OCCCCC
inactive: [1]; [7] -38% | [1]; at 50.0 µM 8.65% | [2]; [7] 44% | [2]; at 50.0 µM 4.7% | [3]; [7] 6% | [3]; at 50.0 µM 22.1% | [4]; [7] -13% | [4]; [8] 66% | [4]; at 50.0 µM -0.1% | [5]; [7] 16% | [5]; at 50.0 µM 21.9%
active: [1]; [8] 96% | [2]; [8] 99% | [3]; [8] 97% | [5]; [8] 97%

C/C(=N/NC(=O)Nc1ccc(N=Nc2ccccc2)cc1)c1cccnc1
inactive: [1]; [7] -10% | [1]; [8] -6% | [1]; at 50.0 µM 12.7% | [2]; [7] -3% | [2]; [8] -11% | [2]; at 50.0 µM -9.55% | [4]; [7] 36% | [4]; [8] -51% | [4]; at 50.0 µM -1.5% | [6]; [7] 7% | [6]; [8] 4% | [6]; at 50.0 µM 10.8% | [5]; [7] 5% | [5]; [8] 25% | [5]; at 50.0 µM 14.3%

O=C1/C(=C\c2ccc(Cl)cc2)SC2SC=C(c3ccc([N+](=O)[O-])cc3)N12 (stereo not given)
active: [1]; [8] 86% | [1]; at 50.0 µM 98.3% | [2]; [8] 94% | [2]; at 50.0 µM 98.9% | [4]; [8] 86% | [4]; at 50.0 µM 98% | [6]; [8] 86% | [6]; at 50.0 µM 86.8% | [5]; [8] 92% | [5]; at 50.0 µM 98.6%
inactive: [1]; [7] 0% | [2]; [7] 2% | [4]; [7] -20% | [6]; [7] -7% | [5]; [7] 5%

C=CCOC(=O)N(C(=O)OCC=C)C(Cc1ccc(O)cc1)C(=O)NNc1ccccc1 (stereo not given)
active: [5]; at 50.0 µM 84.3%
inactive: [1]; [7] 17% | [1]; [8] 65% | [1]; at 50.0 µM 53.4% | [2]; [7] 2% | [2]; [8] 33% | [2]; at 50.0 µM 44.5% | [3]; [7] 11% | [3]; [8] 51% | [3]; at 50.0 µM 69.7% | [4]; [7] 5% | [4]; [8] 56% | [4]; at 50.0 µM 39% | [5]; [7] 20% | [5]; [8] 62%

COc1ccc2c(c1)C1(C)CCCC(C)(C(=O)O)C1CC2 (stereo not given)
inactive: [1]; [7] -8% | [2]; [7] -7% | [4]; [7] -103% | [6]; [7] -8% | [5]; [7] 2%
active: [1]; [8] 99% | [1]; at 50.0 µM 99.5% | [2]; [8] 99% | [2]; at 50.0 µM 99.5% | [4]; [8] 99% | [4]; at 50.0 µM 96.8% | [6]; [8] 93% | [6]; at 50.0 µM 99% | [5]; [8] 98% | [5]; at 50.0 µM 99.5%

CC(=O)/C(=C\c1ccc(N(C)C)cc1)C(C)=[N+](C)C(=O)c1c(/[N+](C)=C(C)\C(=C\c2ccc(N(C)C)cc2)C(C)=O)ncn1C
active: [1]; at 50.0 µM 87.7% | [2]; [8] 70% | [3]; at 50.0 µM 77.3% | [5]; at 50.0 µM 85%
inactive: [1]; [7] 31% | [1]; [8] 47% | [2]; [7] 14% | [2]; at 50.0 µM 7.45% | [3]; [7] 47% | [3]; [8] 66% | [4]; [7] -5% | [4]; [8] 43% | [4]; at 50.0 µM 24.7% | [5]; [7] 49% | [5]; [8] 53%

CCCCCCCCCCCCCC/[N+]([O-])=C/c1ccc([N+](=O)[O-])o1
active: [3]; [8] 70% | [6]; at 50.0 µM 78% | [5]; [8] 79%
inactive: [1]; [7] 7% | [1]; [8] 18% | [1]; at 50.0 µM 50.1% | [2]; [7] 2% | [2]; [8] 10% | [2]; at 50.0 µM 45.3% | [3]; [7] 8% | [3]; at 50.0 µM 50.1% | [6]; [7] 0% | [6]; [8] 14% | [5]; [7] 8% | [5]; at 50.0 µM 54.2%

O=C1/C(=C/c2ccccc2)CN(C(=O)C(F)(F)F)C/C1=C\c1ccccc1
inactive: [1]; [7] 63% | [1]; at 50.0 µM 65.3% | [2]; [7] 43% | [2]; at 50.0 µM 40% | [3]; [7] 52% | [3]; at 50.0 µM 46% | [6]; [7] 53% | [6]; at 50.0 µM 55.1% | [5]; [7] 66% | [5]; at 50.0 µM 53.6%
active: [1]; [8] 84% | [2]; [8] 80% | [3]; [8] 94% | [6]; [8] 93% | [5]; [8] 92%

N#C/C(=C\c1ccc(Cl)cc1Cl)C(N)=S
active: [1]; [8] 78% | [1]; at 50.0 µM 94.7% | [2]; [8] 88% | [2]; at 50.0 µM 95.2% | [3]; [8] 93% | [3]; at 50.0 µM 98.5% | [6]; [8] 79% | [6]; at 50.0 µM 89.1% | [5]; [8] 93% | [5]; at 50.0 µM 95.7%
inactive: [1]; [7] -3% | [2]; [7] -4% | [3]; [7] -2% | [6]; [7] -9% | [5]; [7] -11%

CC(C)Cn1cnc2c(SCc3ccc(Cl)cc3Cl)nc(N)nc21
inactive: [1]; [7] 0% | [1]; [8] 46% | [1]; at 50.0 µM 36.7% | [2]; [7] -1% | [2]; [8] 38% | [2]; at 50.0 µM 29.9% | [4]; [7] -15% | [4]; [8] 44% | [4]; at 50.0 µM 41.2% | [6]; [7] 4% | [6]; [8] 32% | [6]; at 50.0 µM 38.7% | [5]; [7] -3% | [5]; [8] 66% | [5]; at 50.0 µM 66.8%

CC(=O)Oc1ccc(C23CC4CC(CC(C4)C2)C3)cc1
active: [1]; [8] 98% | [1]; at 50.0 µM 98.8% | [2]; [8] 99% | [2]; at 50.0 µM 98.5% | [3]; [8] 99% | [3]; at 50.0 µM 98.6% | [6]; [8] 108% | [6]; at 50.0 µM 98.8% | [5]; [8] 99% | [5]; at 50.0 µM 98.3%
inactive: [1]; [7] -2% | [2]; [7] -2% | [3]; [7] 16% | [6]; [7] 25% | [5]; [7] 10%
